Screening data: PubChem BioAssay, several laboratories
This is a sample that favours compounds with a hit; in the whole collection about 3.2% have one here.
MsrA inhibitor – bovine MsrA inhibition | AID 651718 | purified bovine MsrA, absorbance read-out | inhibition, % at 15.5 µM | actives 0.75% (n = 360,000); in the data active means inhibition above about 4.5%;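 further: 0% = vehicle wells with enzyme and 100% = reference inhibitor wells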
MsrA act – activates bovine MsrA enzyme; purified bovine MsrA, absorbance read-out; activation, % at 10.6 µM; actives 0.3% (n = 360,000); AID 602163; in the data active means activation above about 7.5%;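 further: 0% = vehicle and 100% = reference activator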
DAGLB inhibitor – blocks human DAGLB lipase activity. Q8NCG7. HEK293T DAGLB membrane lysate, EnzChek fluorogenic substrate. inhibition, % at 5.17 µM. actives 0.059% (n = 340,000). AID 504411; in the data active means inhibition above about 34%;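 further: 0% = enzyme with vehicle and 100% = wells lacking enzyme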
Target sequence (Q8NCG7 whole entry, looked up): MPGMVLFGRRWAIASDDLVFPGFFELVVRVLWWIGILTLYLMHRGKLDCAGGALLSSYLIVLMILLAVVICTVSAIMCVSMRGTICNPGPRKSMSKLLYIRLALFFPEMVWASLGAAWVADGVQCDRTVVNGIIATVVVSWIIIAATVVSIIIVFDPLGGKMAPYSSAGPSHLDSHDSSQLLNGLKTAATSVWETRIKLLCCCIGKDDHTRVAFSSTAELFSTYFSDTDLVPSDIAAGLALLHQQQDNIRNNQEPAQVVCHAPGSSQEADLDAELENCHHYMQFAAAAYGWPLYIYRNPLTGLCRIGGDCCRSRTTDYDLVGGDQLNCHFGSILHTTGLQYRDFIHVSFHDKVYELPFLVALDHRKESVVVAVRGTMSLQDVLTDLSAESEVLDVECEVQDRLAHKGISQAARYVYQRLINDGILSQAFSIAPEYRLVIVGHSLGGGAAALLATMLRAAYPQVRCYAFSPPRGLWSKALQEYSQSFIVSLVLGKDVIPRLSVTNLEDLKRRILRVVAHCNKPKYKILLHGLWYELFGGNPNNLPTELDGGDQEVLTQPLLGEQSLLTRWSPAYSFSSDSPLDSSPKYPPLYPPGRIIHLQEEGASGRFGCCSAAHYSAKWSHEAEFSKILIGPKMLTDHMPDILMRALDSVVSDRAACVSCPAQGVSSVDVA
NadD inh – NadD (S. aureus) enzyme inhibition; actives 0.78% (n = 360,000); purified NadD enzyme, colorimetric absorbance read-out; inhibition, % at 20 µM; in the data active means inhibition above about 26%
DSG3 Ab inh – human desmoglein-3 autoantibody binding inhibition | DSG3-coupled beads, scFv-anti-DSG3-GFP binding, flow cytometry; stronger effect = lower value | binding (percent of control), % at 10 µM | actives 0.48% (n = 310,000);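 active means binding more than 3 SD below its plate's average and above zero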;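 further: hits lower antibody fragment binding to DSG3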
rCAG binder – binds r(CAG) RNA repeats; AID 651821; actives 1.3% (n = 370,000); inhibition, % at 3 µM; r(CAG) RNA repeat, TO-PRO-1 dye displacement fluorescence;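 active means inhibition above the plate cutoff, the mean of all test compounds on that plate plus 3 SD, cut at about 35% in these data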;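 further: 0% = DMSO alone and 100% = 100 µM mitoxantrone as full dye displacement; higher means more dye released from RNA so lower well fluorescence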
NadD inh conf – confirmation of Staphylococcus aureus NadD inhibitors. shares compounds with NadD inh. purified S. aureus NadD, colorimetric enzyme assay. inhibition, % at 20 µM. actives 13% (n = 2,000). AID 624309; in the data active means inhibition mostly above about 42%, no sharp cut-off; inactive means mostly below about 42%
An asterisk follows results filed as active; ? = inconclusive; . = no result given; ! = repeats disagree.

SMILES	MsrA inhibitor	MsrA act	DAGLB inhibitor	NadD inh	DSG3 Ab inh	rCAG binder	NadD inh conf
COCCc1ccc(OC2(C)CCN(Cc3cccc(OCOC)c3)C2)cc1 (stereo not drawn)	1	-4	.	-8	.	-2	.
Cc1cccc(C)c1NC(=O)COC(=O)c1ccc2c(c1)OCO2	1	-2	1	2	84	7	.
Cc1cc(C)n2nc(C(=O)N/N=C/c3c4ccccc4cc4ccccc34)nc2n1	0	-2	2	29*	102	-1	15
CC1CCN(c2ccc(C(=O)O)cc2NS(=O)(=O)c2ccccc2)CC1	.	.	.	.	.	17	.
COc1ccc(S(=O)(=O)N2CCC(C(=O)NCCN3CCOCC3)CC2)cc1OC	2	-2	-1	33*	89	0	3
COc1ccc(NC(=S)NNC(=S)Nc2cccc(C(F)(F)F)c2)cc1	-1	-3	5	7	98	17	.
Cc1c(/C=C(\CC(=O)O)c2nc3ccccc3s2)cc(C#N)n1C	4	-4	0	0	96	10	.
Cc1ccccc1-c1ccc2c(c1)[C@@H]1C[C@H](N(C)C(=O)c3ccco3)[C@H]([C@H](C)O)CN1CC2	0	.	.	.	.	4	.
O=C(CCCn1c(=S)[nH]c2cc3c(cc2c1=O)OCO3)N1CCN(c2ccc(Cl)cc2)CC1	2	0	6	35*	.	1	18
CC(C)(C)c1ccc(OCC(=O)Nc2ccc3c4c(cccc24)C(=O)NC3=O)cc1	1	-2	0	34*	93	-2	2
CC(C)=CCC/C(C)=C/CNC(=O)C[C@H]1C[C@H](C(=O)N2CCCCC2)[C@@]2(CCc3ccccc3)c3[nH]c4cc(CCC(=O)N(C)C)ccc4c3CCN2C1=O	0	0	0	11	90	3	.
O=C(NCc1ccc(C(=O)NC2CCCC2)cc1)c1cccc(Br)c1	.	.	.	.	.	2	.
CCOC(=O)C1=C[C@@H](C(C)(C)C)N(S(=O)(=O)c2ccc(C)cc2)[C@H]1c1cccc(Cl)c1	0	-1	.	-8	.	3	.
COc1ccc(-c2cccc(NS(=O)(=O)c3ccccc3[N+](=O)[O-])c2)nn1	0	-3	4	8	94	18	.
COc1cc(/C=C2\SC(=O)N(CC(=O)Nc3cccc(C)c3)C2=O)cc([N+](=O)[O-])c1O	2	-5	.	41*	.	27	6
COc1ccc(NC(=O)NC2CCCCCCC2)c(OC)c1	.	0	-1	0	111	.	.
CCCCN1C(=O)N2Cc3ccccc3C2CS1(=O)=O (stereo not drawn)	.	.	.	.	.	-2	.
CCc1ccc(N2CSC3=C(C#N)C(c4cccs4)CC(=O)N3C2)cc1 (stereo not drawn)	.	-2	8	72*	100	.	4
O=C1Nc2cc(C(=O)NCCN3CCCCCC3)ccc2S/C1=C\c1ccccc1	0	-4	3	44*	110	14	-17
CCOC(=O)N1CCN(C(=O)c2ccc3nc4ccc(Cl)cc4c(=O)n3c2)CC1	1	-2	-2	2	98	14	.
O=C(O)c1cc(N/N=C/c2cccc3ccccc23)ccc1Cl	1	-1	6	-6	104	12	.
CN(C)[C@@H]1CCN(c2cccc3c2S(=O)(=O)N2CC[C@H](C2)O3)C1	.	.	.	.	.	2	.
c1ccc(Nc2nc3ccccc3n3cnnc23)cc1	3	-2	-1	6	104	2	.
Cc1c(N=C2NN=C(c3ccc(Cl)cc3)CS2)c(=O)n(-c2ccccc2)n1C	1	3	1	8	102	5	.
O=C(Nc1nnc(C2CC2)s1)c1ccc(Cl)c(S(=O)(=O)N2CCc3ccccc3C2)c1	0	-3	5	33*	99	8	-1
SMILES	MsrA inhibitor	MsrA act	DAGLB inhibitor	NadD inh	DSG3 Ab inh	rCAG binder	NadD inh conf
CN(C)/C=C1\C(=O)N(c2ccc(Cl)c(Cl)c2)CS1(=O)=O	-1	-1	2	33*	90	3	-1
COc1ccccc1C=NN=C(NN=Cc1ccccc1OC)NN=Cc1ccccc1OC	3	2	0	35*	122	15	24
C/C=C\C=C\C(=O)Nc1cccc(C2=NOC3(C2)C[C@@H](C(N)=O)N(C(=O)C(c2ccccc2)c2ccccc2)C3)c1 (stereo partly drawn)	-1	0	-1	39*	101	16	55*
C=C(C)CN(CC)c1nc(N)c2c(N)nc3c(c2c1C#N)CC(=O)N3C12CC3CC(CC(C3)C1)C2	0	-2	6	35*	102	24	15
Cc1cc(N2CCN(CCO)CC2)n2nc(C)nc2n1	.	.	.	.	.	2	.
Cc1ccc(NC(=O)c2ccc(N/N=C/c3cccc(O)c3)c([N+](=O)[O-])c2)cc1	1	-5	6	36*	?	2	6
CN(C)/C=C(\C=N\OCc1ccc(Cl)cc1Cl)C(=O)Nc1ccc(Cl)c(Cl)c1	-1	-2	-11	29*	98	30	0
Cc1ccc(O)c(C(=O)c2cnc3c(c2)c(-c2ccc(F)cc2)c(C#N)c(=O)n3C)c1	1	-4	-4	28*	107	2	23
CCN(CC)S(=O)(=O)c1ccc(SCC(=O)c2c(N)n(C3CC3)c(=O)[nH]c2=O)nc1	0	-3	-1	8	100	3	.
Cc1nn(-c2ccccc2)c2sc(C(=O)NCc3ccc(F)cc3)cc12	.	.	.	.	.	8	.
Cc1ccc(S(=O)(=O)NN2C(=O)/C(=C/c3cccnc3)SC2=S)cc1	3	-2	4	6	96	24	.
O=S1(=O)c2ccc(N3CCCC3)cc2Oc2ccccc2CN1Cc1cn(Cc2cccc(C(F)(F)F)c2)nn1	.	.	.	.	.	11	.
Cc1cc(C)c(Nc2n[nH]c(=S)s2)cc1C	0	6	1	44*	102	7	46
Cc1nn(Cc2ccc(Cl)c(Cl)c2)c(C)c1NC(=O)c1cn(-c2ccccc2)nc1-c1ccccc1	0	-11	2	33*	98	5	34
COc1cc2c(C#N)c(N3CCCCC3)nc(N)c2c(N)n1	1	0	-5	7	112	18	.
Cc1ccc2nc(/C(C#N)=C\c3ccc([N+](=O)[O-])o3)[nH]c2c1	0	4	2	8	108	9	.
